High-throughput results from PubChem.
Sampled rows, rich in hits. Any-hit rate of the full collection: about 2%.
TexasRed fluor: alters Texas Red total fluorescence, flagging assay interference; TRb/SRC2 Texas Red total fluorescence interference; Potency, µM (top dose mostly 106 µM), inactives show top-dose fluorescence change, negative = quenching; 280,000 tested, 0.29% active; AID 1479; active = well fitted curve in either direction with a large enough effect; inconclusive = small, poorly fitted or top-dose-only effect; note: potency is the fitted concentration of half-maximal effect; % is set by controls: 0 for no effect and ±100 for the full control effect
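Human TRβ ligand-binding domain (0.6 uM) and Texas Red SRC2 peptide (20 nM) in Tris buffer with 1 uM T3 and 5% DMSO were incubated with pinned compound for 5 hr at ambient temperature. Total fluorescence was computed as S + 2P (555/632 nm).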
FBPA coupling cs: coupling enzyme interference in Giardia aldolase counter-screen. coupling enzyme system counterscreen, AmpLite Red fluorescence. activity change, negative = inhibition, % at 58.2 µM, hits read low. 290,000 tested, 0.67% active. AID 2472; in the data active = activity change below about -30%; note: % is set by controls: 0 for no effect and ±100 for the full control effect
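Fluorescence at 525 nm excitation and 598 nm emission measured inhibition of the coupled detection system without aldolase. Compounds (at 57.5 uM final) were preincubated 10 min at room temperature with coupling enzyme reagent before a 20 min substrate/AmpLite Red step.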
HttQ103 aggreg: mutant huntingtin aggregation inhibition; PC12 HttQ103-GFP aggregates, Acumen cytometry, 40 h; Potency, µM (doses to about 46.1 µM), inactives show top-dose activity change, negative = inhibition, most hits filed as inhibitors; 220,000 tested, 1.1% active; note: potency is the fitted concentration of half-maximal effect; % is set by controls: 0 for no effect and ±100 for the full control effect; nearly all actives have a fitted effect of over 60% in size
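PC12/HTTQ103-GFP, ecdysone-inducible; teb 100 nM; cpd qHTS titration; GFP aggregates read on laser cytometer, Ex 488/Em 500-530 nm.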
HTT cytoprotect: cytoprotection in Huntington HTT-Q103 PC12 cell model; PC12 HTT-Q103 induced, cytoprotection, ATP luminescence, 40 h; Potency, µM (titrated, usually from 56.4 µM), inactives show cytoprotection (ATP increase), usual class: activators; 230,000 tested, 0.14% active; AID 1471; note: potency is the fitted concentration of half-maximal effect; % of control where 0% means no effect; nearly all actives have a fitted effect of over 45% in size
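Rat PC12, Q103 Htt exon1-GFP fusion, ecdysone promoter; tebufenozide inducer 100 nM final; compound titration; qHTS, 1500 cells/well; ATPlite luminescent read.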
TRb-SRC2 inh: inhibitors of human thyroid hormone receptor beta-SRC2 interaction; TRbeta-SRC2 peptide binding, fluorescence polarization; receptor liganded with 1 µM T3; Potency, µM (series often up to 106 µM), inactives show top-dose activity change, negative = inhibition, hits mostly inhibitors; P10828; 280,000 tested, 0.065% active;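 note: potency is the fitted concentration of half-maximal effect; plate controls were bound peptide for no effect and peptide without receptor for full effect; nearly all actives have a fitted effect of over 50% in size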
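Polarization signal, normalized between peptide-alone and full complex controls, measured compound effects on T3-liganded human TRb LBD (0.6 uM) binding 20 nM Texas Red SRC2 peptide after 5 hr.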
KDM4E inh: JMJD2E (human) inhibition; Potency, µM (top dose mostly 57.1 µM), for the others: top-dose activity change, negative = inhibition, actives largely listed as inhibitors; B2RXH2; 230,000 tested, 1.6% active; JMJD2E catalytic domain, FDH-coupled NADH fluorescence (FDH is formaldehyde dehydrogenase);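 note: potency is the fitted concentration of half-maximal effect; 0% = wells with enzyme and -100% = buffer wells without enzyme; nearly all actives have a fitted effect of over 50% in size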
Target sequence (B2RXH2 1-337 limits assumed): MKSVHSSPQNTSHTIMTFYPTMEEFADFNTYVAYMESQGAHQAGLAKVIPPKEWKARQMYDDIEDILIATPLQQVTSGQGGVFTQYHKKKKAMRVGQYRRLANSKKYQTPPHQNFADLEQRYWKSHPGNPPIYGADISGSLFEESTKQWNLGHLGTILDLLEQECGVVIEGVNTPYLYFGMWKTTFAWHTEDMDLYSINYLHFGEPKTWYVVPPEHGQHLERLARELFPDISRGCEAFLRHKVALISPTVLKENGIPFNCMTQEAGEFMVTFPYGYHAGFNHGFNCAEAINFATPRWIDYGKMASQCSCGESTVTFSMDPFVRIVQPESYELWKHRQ
The depositor's hits bear a star; ? = inconclusive; . = no result shown; [ ] = dose if it differs, or a comment. Unless noted, calls come from the whole dose curve; as a rule, active = well fitted curve in the direction sought with a large enough effect; inconclusive = small, poorly fitted or top-dose-only effect, or another doubt; inactive = no such curve, though single readings can be large; an effect the other way counts as inactive or inconclusive.

SMILES	TexasRed fluor	FBPA coupling cs	HttQ103 aggreg	HTT cytoprotect	TRb-SRC2 inh	KDM4E inh
N[C@@H](C(=O)O)[C@H](CC(=O)O)c1ccc(Cl)cc1	0%	1	.	-20%	-2%	-5%
Cc1cc(C(=O)N/N=C/c2ccc3c(c2)OCO3)c(C)n1-c1ccc(F)cc1	-1%	-2	-3%	-20%	1%	-30%
O=C(COC(=O)c1c(F)cccc1F)c1ccc[nH]1	16µM*[fluorescent]	0	-2%[9.22 µM]	8%[10 µM]	14µM*	4%
C=CCn1c(SCC#N)nc2c(c1=O)C(C)(C)Cc1ccccc1-2	0%	6	10µM*	-12%[10 µM]	3%	-3%
Oc1cc(O)cc(/C=C\c2ccc(O)c(O)c2)c1	.	.	.	-32%[1.9 µM]	.	.
O=C(NCc1ccccn1)c1ccc(-c2ccccc2)cc1	-7%	4	-1%[9.22 µM]	-1%[10 µM]	6%	5%
Cc1cc(C)n(CCC(=O)N/N=C/c2c(O)ccc3ccccc23)n1	-2%	-21	?	-67%[10 µM]	-3%	0.2µM*
CCOC(=O)CC(=O)CSc1nc2ccsc2c(=O)n1Cc1ccccc1	?	.	.	.	-6%	.
O=C(NCCc1ccccc1)c1ccc2nc(-c3ccco3)c(-c3ccco3)nc2c1	28µM*[quencher]	-37*	2%	-38%	9%	?
CCOc1cc(/C=C\c2[nH]c(=O)[nH]c(=O)c2[N+](=O)[O-])ccc1OC(C)CC (centres undefined)	-5%	13	?	2.5µM*	-14%	0%
Cc1c(C(=O)NC(C)C)oc2c1-c1[nH]ncc1CC2	-6%	-39*	2%	-11%	-1%	?
COc1ccc(OC)c(CCNC(=O)c2cnn(-c3ccccc3)c2C2CCN(C(=O)OC(C)(C)C)CC2)c1	-3%	.	.	.	0%	.
O=C(O)Cn1ncc2c1-c1ccoc1CC2	-6%	-38*	19%	-17%	2%	?
Cc1ccc2nc(-c3ccc(SCC(=O)Nc4nnc(C)s4)nc3)[nH]c2c1	-2%	-1	16µM*	-17%[10 µM]	-5%	?
Oc1c(CN2CCOCC2)cc(COCc2ccccc2)c2cccnc12	2%	-1	?	-81%[10 µM]	4%	25µM*
O=C(O)/C=C/C(=O)Nc1ccc(OC(F)(F)Cl)cc1	-1%	6	7%	-48%	-6%	-11%
CC(C)OC(=O)[C@@H]1CC[C@H](C)[C@@H](CCC[C@@H]2CC=C[C@H](CC#N)O2)O1	-1%	1	.	.	-1%	-3%
CCCN1C[C@@H](CSC)C[C@H]2c3cccc4[nH]cc(c34)C[C@@H]21	.	.	.	18%[1.9 µM]	.	.
Cc1[nH][nH]c(=O)c1C(c1c(C)[nH][nH]c1=O)c1cn(C)c2ccccc12	-5%	-65*	14%[9.22 µM]	9%[10 µM]	-13%	9%
Cc1ccc(C(=O)NCCn2c(C)cc3ccccc32)cc1C	-2%	.	.	.	-3%	.
N#C/C(=C\c1ccc(O)c(O)c1)S(=O)(=O)c1ccccc1	-2%	17	-14%	5%[1.9 µM]	0%	25µM*
COc1ccc(-n2c(-c3ccc(Cl)cc3)c[n+]3c2CCc2ccccc2-3)cc1	-3%	3	13µM*	-68%	-2%	0%
COc1ccc(C2CC(=O)N3CN(C4CCCCC4)CSC3=C2C#N)cc1 (centres undefined)	-1%	.	.	.	3%	.
O=c1c(-c2cc(-c3ccccc3)nc3c2COc2ccccc2-3)coc2ccc(Cl)cc12	20µM*[quencher]	.	.	.	-8%	.
O=C(NCCc1ccccc1)c1nn(-c2ccc(F)cc2)nc1CO	0%	.	.	.	3%	.
SMILES	TexasRed fluor	FBPA coupling cs	HttQ103 aggreg	HTT cytoprotect	TRb-SRC2 inh	KDM4E inh
CSc1nc2ccc(NS(=O)(=O)c3ccc4c(c3)OCCO4)cc2s1	1%	1	8.9µM*	11%[10 µM]	0%	-2%
CC(C(=O)Nc1ccc(F)c(Cl)c1)N1Cc2ccccc2C1=O (centres undefined)	7%	.	.	.	-1%	.
O=c1c2cn[nH]c2nc(SCc2ccccc2F)n1-c1ccc(Br)cc1	-4%	4	13µM*	.	-5%	1%
COc1cccc(/C=N/NC(=O)CNC(=O)c2cccs2)c1O	-1%	1	-26%[9.22 µM]	-10%[10 µM]	-5%	8.9µM*
C=CCOC(=O)C1=C(C)OC(N)=C(C#N)C1c1c(C)nn(-c2ccccc2)c1Cl (centres undefined)	-1%	-12	7%[9.22 µM]	-26%	1%	-8%
COc1cccc(C(=O)NC2CC3CCCC(C2)N3CC(=O)Nc2ccc(N(C)C)cc2)c1 (centres undefined)	1%	1	-10%	-10%	-1%	6%
COc1cccc(NC(=S)/C(=C(\[O-])c2cc(C)n(-c3ccccc3F)c2C)[n+]2ccc(N(C)C)cc2)c1	0%	-4	13µM*	-78%	4%	-4%
Cc1ccc(-c2csc(NC(=O)C3CC(=O)N(Cc4ccco4)C3)n2)cc1 (centres undefined)	1%	-2	-7%	18%[10 µM]	0%	-2%
c1csc(-c2nc3c4ccccc4c4ccccc4c3[nH]2)c1	-12%	-9	?	-21%[10 µM]	5%	?
Clc1ccc(CN(Cc2ccccc2)C(c2cccs2)c2nnnn2C2CCCC2)cc1 (centres undefined)	1%	0	-16%	-27%	3%	2%
CCCCNc1cc(C)nc(NCc2ccccc2)n1	-1%	0	10µM*	-75%	-6%	3%
COC(=O)C1=C(C(=O)OC)[C@@H]2N(C)c3ccccc3[C@@]23C[C@@H](CO)N(C(=O)c2cc(C)oc2C)C3=N1	3%[11.2 µM]	0	.	-6%[10 µM]	8%[11.2 µM]	5%[11.4 µM]
CNS(=O)(=O)c1cn(CC(=O)Nc2cccc(C(F)(F)F)c2)cc1S(=O)(=O)NC	-1%	.	.	.	-4%	.
CCC(C)Nc1nc(C)nc2c1oc1ccccc12 (centres undefined)	-3%	0	34%[9.22 µM]	?	-4%	-18%
CCN(CC)C(=O)c1oc2ccc(S(=O)(=O)N3CC(C)CC(C)C3)cc2c1C (centres undefined)	.	3	.	.	.	.
Cc1ccccc1CNC(=O)c1ccccc1C(=O)O	-1%	-3	0.0089µM*	.	-12%	7%
CN(C)Cc1c(O)ccc2oc(Cc3ccccc3)cc12	-3%	-6	4.5µM*	-37%[10 µM]	-5%	-11%
COc1ccc(CCN(C)CCCOc2ccc(S(=O)(=O)c3[nH]c4ccccc4c3C(C)C)cc2)cc1OC	-1%	1	.	-80%	-5%	25µM*
COC(=O)C1CCN(c2csc3ccc(Cl)cc3c2=O)CC1	17%	.	.	.	24%	.
Cc1ccsc1/C=C\C1=NCCCN1C	-2%[53 µM]	0	22%[20.6 µM]	-17%[17.1 µM]	6%[53 µM]	0%[25.5 µM]
Cc1c(CCC(=O)NCCc2ccccc2)c(=O)oc2cc(O)ccc12	-53%	.	.	.	9%	.
Cc1nn(C)c(Cl)c1NC(=O)OCc1ccc(Cl)cc1Cl	-3%	-1	7.9µM*	-15%	-3%	4%
CS(=O)(=O)N(CC(=O)Nc1ccc(CC#N)cc1)c1ccc(C23CC4CC(CC(C4)C2)C3)cc1	-4%	0	22µM*	41%[10 µM]	3%	5%
CCNc1nc(NCC)nc(N/N=C/c2ccc(N(C)C)cc2)n1	-3%	3	-6%	-46%	4%	?
